# Records with an inconclusive call do not appear. Values without a mark were called inactive. Activity calls are given as the source filed them. The call rests on the fitted dose curve; in most records, active means well fitted cell-killing curve with a large enough effect; inconclusive means small, poorly fitted or top-dose-only effect, or effect the other way; inactive means no such curve, though single readings can be large or run the other way. *1 amine or outer side, *2 acyl side, *3 side chain or, on linkers, in order; H or OH if unused. Where a SMILES comes first, the peptide text is derived from it. Bridges are numbered along the chain shown (N, C = ends). [ ]: non-standard residue; d: D form. The star is where a group is joined. X5 = NC1=N[C@@H]([C@H](N[*:1])C(=O)[*:2])C[C@H](O)N1; ΔAla(Z-3-ureido) = NC(=O)N/C=C(\N)C(=O)O; β3hOrn = NCCC[C@H](N)CC(=O)*; Dap = NC[C@H](N)C(=O)O
# Experiment: qHTS assay to identify small molecule inhibitors of chordoma cells - UCH-1 (AID 1259355); further: nearly all actives have a fitted effect of over 55% in size
# Settings: UCH-1 chordoma viability, CellTiter-Glo, 48 h, combination, with auranofin plus four topoisomerase inhibitors; series mostly up to 46.1 µM; activity, negative = inhibition: at the top concentration
# Summary of the method: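 800 cells/well, overnight attach; compounds pinned at 15 concs, then auranofin/camptothecin/doxorubicin/rubitecan/topotecan combo added; 48hr 37 C, 5% CO2; CellTiter-Glo, 30min RT, luminescence.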
# On the % scale 0 is the no-effect control and ±100 the full control effect; potency means the concentration at half of the fitted maximal effect.
SMILES,"activity, negative = inhibition",Potency
FC(F)(F)C(F)(F)C(F)(F)C(F)(F)C(F)(F)F,-14.2%,
Nc1nc(=O)n([C@@H]2CS[C@H](CO)O2)cc1F,-39.8%,
OC[C@H]1OC([S-])[C@H](O)[C@@H](O)[C@@H]1O.[Au+] (some centres not stated),-31.3%,
Cc1cccc(C)c1NC(=O)C1CCCCN1C (configuration not stated),-15.4%,
O=C(O)COc1ccccc1/C=N/NC(=O)c1ccncc1,-7.47%,
NC(Cc1ccccc1)C(=O)O (configuration not stated),-7.12%,
C=O,-17.7%,
CC1CCCC(C)N1NC(=O)c1ccc(Cl)c(S(N)(=O)=O)c1 (configuration not stated),-9.84% [at 20.6 µM],
NC[C@H]1O[C@H](O[C@H]2[C@H](O)[C@@H](O[C@H]3O[C@H](CO)[C@@H](O)[C@H](N)[C@H]3O)[C@H](N)C[C@@H]2N)[C@H](O)[C@@H](O)[C@@H]1O,-10.8% [at 20.6 µM],
CCCOC(=O)c1ccccc1O,0.442%,
CCCCC/C=C\C/C=C\C/C=C\CCCCC(=O)O,-2.73%,
CC(=NCc1ccccc1)c1ccccc1O,-3.86%,
CCCCCCCCCCCCCCCCCC(=O)OC[C@@H](O)[C@H]1OC[C@H](O)[C@H]1O,1.52%,
NC(=O)CC[C@@H]1NC(=O)[C@H](Cc2ccccc2)NC(=O)[C@H](Cc2ccc(O)cc2)NC(=O)[C@@H](N)CSSC[C@@H](C(=O)N2CCC[C@H]2C(=O)N[C@@H](CCCN=C(N)N)C(=O)NCC(N)=O)NC(=O)[C@H](CC(N)=O)NC1=O,-4.7%,
NCCC[C@H](N)CC(=O)N[C@H]1CNC(=O)[C@H]([C@H]2C[C@H](O)NC(N)=N2)NC(=O)/C(=C/NC(N)=O)NC(=O)[C@H](CO)NC(=O)[C@H](CO)NC1=O (β3hOrn-[Dap]SS[ΔAla(Z-3-ureido)][X5]; lactam 1-C),30.5%,
O=c1[nH]c(=O)n([C@H]2C[C@H](O)[C@@H](CO)O2)cc1/C=C/Br,-8.7%,
C[C@@H]1C/C=C/C=C/C=C/C=C/[C@H](O[C@@H]2O[C@H](C)[C@@H](O)[C@H](N)[C@@H]2O)C[C@@H]2O[C@](O)(C[C@@H](O)C[C@H]3O[C@@H]3/C=C/C(=O)O1)C[C@H](O)[C@H]2C(=O)O,-0.167%,
CN1CCC(OC(=O)C(Oc2ccc(Cl)cc2)Oc2ccc(Cl)cc2)CC1,-2.89%,
CCCc1ccc(C(=O)O)cc1,-27%,

SMILES,"activity, negative = inhibition",Potency
CNC(=O)OCc1cccc(COC(=O)NC)n1,-6.05%,
Cc1ccc(S(=O)(=O)NCl)cc1,2.88%,
CNC(=O)C[C@@H](N)C(=O)N[C@@H](C(=O)N[C@@H]1C(=O)N2[C@@H]1SC(C)(C)[C@@H]2C(=O)O)c1ccc(O)cc1,-6.81%,
CC(C)O,-9.88%,
CN1C(=O)OC(C)(C)C1=O,-8.23% [at 20.6 µM],
O=P(O)(O)OC[C@H](O)CO,-25.1%,
CC[C@@]1([C@@H]2O[C@@H]([C@H]3O[C@@](O)(CO)[C@H](C)C[C@@H]3C)C[C@@H]2C)CC[C@H]([C@]2(C)CC[C@]3(C[C@H](O)[C@@H](C)[C@@H]([C@@H](C)[C@@H](OC)[C@H](C)C(=O)O)O3)O2)O1 (stereo in doubt),,1260 nM (active)
O=C(O)COc1ccc(CCNS(=O)(=O)c2ccccc2)s1,-3.88%,
CCCCC/C=C\CCC(=O)N[C@H]1[C@H](Oc2c3cc4cc2Oc2ccc(cc2Cl)[C@@H](O[C@@H]2O[C@H](CO)[C@@H](O)[C@H](O)[C@H]2NC(C)=O)[C@@H]2NC(=O)[C@H](NC(=O)[C@@H]4NC(=O)[C@H]4NC(=O)[C@@H](Cc5ccc(c(Cl)c5)O3)NC(=O)[C@H](N)c3ccc(O)c(c3)Oc3cc(O)cc4c3)c3ccc(O)c(c3)-c3c(O[C@H]4O[C@H](CO)[C@@H](O)[C@H](O)[C@@H]4O)cc(O)cc3[C@@H](C(=O)O)NC2=O)O[C@H](CO)[C@@H](O)[C@@H]1O,-6.81% [at 20.6 µM],
C[C@H](O)CN(C)C,-3.84%,
O=C(NNCS(=O)(=O)O)c1ccncc1,-8.79%,
C[C@H]1[C@@H](OC(=O)CCC(=O)O)O[C@@H]2OC3(C)CC[C@H]4[C@H](C)CC[C@@H]1[C@@]24OO3,-10.4%,
CCN(CC)C(=S)S,-11.2%,
C=CCCCCCCCCC(=O)OC,-4.39%,
CC(C)CN(C[C@@H](OP(=O)(O)O)[C@H](Cc1ccccc1)NC(=O)O[C@H]1CCOC1)S(=O)(=O)c1ccc(N)cc1,-19.4%,
O=C[C@H](O)[C@@H](O)[C@@H](O)[C@H](O)CO,-12.6%,
C[C@H](CCC(=O)O)[C@H]1CC[C@H]2[C@@H]3[C@H](O)C[C@@H]4C[C@H](O)CC[C@]4(C)[C@H]3C[C@H](O)[C@]12C,0.354%,
CCCCC[C@H](O)/C=C/[C@H]1[C@H](O)CC(=O)[C@@H]1C/C=C\CCCC(=O)O,1.79%,
